Compound activity as filed in PubChem BioAssay.
HSP90 refold inh – HSP90 inhibitors, primary screen, cell lysate, luminescence; Heat shock protein HSP 90 (rabbit reticulocyte lysate; luciferase refolding); Rabbit reticulocyte lysate, luciferase refolding luminescence, 3 h; inhibition, % at 5.6 µM; actives 0.91% (n = 290,000); AID 1789, 2009;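 active = inhibition above the screen-wide mean plus 3 SD, computed separately per campaign, cut at about 16% in these data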;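 note: inhibitors lower the luminescence because luciferase stays unfolded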
HSF1 inhib – HSF1 inhibitors in luciferase reporter cells, primary screen, cell-based, NIH3T3, luminescence | activity change, negative = inhibition, % at 7.5 µM (by protocol) | NIH3T3-HGL HSE-luciferase, MG132-induced, luminescence 8 h; active compounds read low | AID 2098, 2009 | actives 0.77% (n = 300,000);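 active = more than half of replicate wells show activity change below -50%, luminescence cut by over half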;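 note: luciferase reports HSF-1 transcriptional activity via heat shock element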
DAX1 inh – DAX1 (NR0B1) inhibitors, primary screen, cell-based, HEK293, Gal4-DAX1, luciferase luminescence; Nuclear receptor subfamily 0 group B member 1 (Homo sapiens), P51843; HEK293 Gal4-DAX1 luciferase reporter; inhibition, % at 6.75 µM; actives 0.99% (n = 340,000); AID 504766, 2011;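 active = inhibition above the mean over all tested compounds plus 3 SD, cut at about 4.2% in these data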;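 note: inhibition shows as a rise in luminescence from relieved DAX1 repression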
HSF-1 act – HSF-1 activators, primary screen, NIH3T3-HGL cells, MG132 stress, luminescence, single point. NIH3T3-HGL HSF-1 luciferase reporter, 8 h; 100% = twice DMSO control signal. activation, % at 9 µM. actives 1.7% (n = 300,000). AID 504408, 2011;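 active = mean replicate activation of at least 50% with a set share of replicates each reaching 50%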
AHR activator – AHR activators, primary screen, cell-based, luminescence, luciferase reporter, human; AID 2796, 2010; actives 2.5% (n = 320,000); activation, % at 5 µM; Aryl hydrocarbon receptor (Homo sapiens), P35869; AHR-responsive luciferase reporter cells; in the data active = activation above about 47%
Target sequence (P35869 whole entry, looked up): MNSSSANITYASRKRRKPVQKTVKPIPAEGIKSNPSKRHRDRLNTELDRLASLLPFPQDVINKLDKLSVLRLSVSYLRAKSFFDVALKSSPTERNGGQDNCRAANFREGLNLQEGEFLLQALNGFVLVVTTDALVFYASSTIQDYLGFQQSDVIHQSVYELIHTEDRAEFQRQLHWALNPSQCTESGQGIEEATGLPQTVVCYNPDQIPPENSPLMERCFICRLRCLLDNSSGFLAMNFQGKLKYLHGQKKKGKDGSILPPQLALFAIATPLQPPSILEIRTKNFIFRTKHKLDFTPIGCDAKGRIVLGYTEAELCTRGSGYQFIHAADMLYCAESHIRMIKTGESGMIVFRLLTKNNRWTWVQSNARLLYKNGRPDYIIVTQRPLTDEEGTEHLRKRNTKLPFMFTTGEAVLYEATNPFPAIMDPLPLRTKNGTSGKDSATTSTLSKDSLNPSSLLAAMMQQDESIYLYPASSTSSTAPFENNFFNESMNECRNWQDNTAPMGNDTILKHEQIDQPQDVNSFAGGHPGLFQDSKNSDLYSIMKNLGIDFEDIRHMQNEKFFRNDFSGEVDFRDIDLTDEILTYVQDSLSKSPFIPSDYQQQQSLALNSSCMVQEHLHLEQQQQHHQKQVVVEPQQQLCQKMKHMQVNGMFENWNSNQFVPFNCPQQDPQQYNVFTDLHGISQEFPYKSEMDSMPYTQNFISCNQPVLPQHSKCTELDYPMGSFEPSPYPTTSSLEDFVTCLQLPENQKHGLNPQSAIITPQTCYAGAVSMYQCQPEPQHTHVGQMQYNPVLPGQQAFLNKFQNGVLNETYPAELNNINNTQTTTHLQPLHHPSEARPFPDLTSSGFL
FXN GAA850 act – FXN promoter activators, primary screen, cell-based, luciferase luminescence, HEK293 lucGAA850; HEK293 lucGAA850 FXN promoter luciferase reporter, 24 h; percent of 10 µM SAHA response; AID 540364, 2011; activation, % at 6 µM; actives 0.56% (n = 360,000);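 active = activation above the average of all compounds screened plus 3 SD, cutoff fixed separately per campaign, cut at about 7.5% in these data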
A number is an active result; n = inactive; x = no result shown. This is a sample that favours compounds with a hit; in the whole collection about 5.9% have one here.

SMILES	HSP90 refold inh	HSF1 inhib	DAX1 inh	HSF-1 act	AHR activator	FXN GAA850 act
CC1(N=Cc2cc(Cl)ccc2O)COP(=O)(NC2CCCC2)OC1 (stereo unspecified)	x	x	n	x	x	n
O=C1C2CC=CCC2C(=O)N1c1ccc(NCCc2ccccc2)c([N+](=O)[O-])c1 (stereo unspecified)	n	n	n	70	n	n
Cc1c(/C(O)=C2\C(=O)C(=O)N(CCCN(C)C)C2c2ccco2)cnn1-c1ccccc1 (stereo unspecified)	x	x	n	x	x	n
COc1ccc(Cl)cc1S(=O)(=O)Nc1noc2ccccc12	n	n	n	n	n	n
Cn1c(NCc2ccccc2Cl)nc2ccccc21	x	n	8.2	n	77	n
COc1cc(N2CCOCC2)ncn1	n	n	4.8	n	n	n
O=C(Oc1c(-c2ccccc2Cl)oc2ccccc2c1=O)c1ccc(Cl)cc1	n	-54	n	n	n	n
C[C@]12CC[C@@H]3c4ccc(O[C@@H]5O[C@H](C(=O)O)[C@@H](O)[C@H](O)[C@H]5O)cc4CC[C@H]3[C@@H]1C[C@@H](O)[C@@H]2O	x	-54	n	n	n	n
Cc1cccc(C(=O)Oc2ccc(/C=N/NC(=O)c3ccccc3O)cc2)c1	n	n	n	55.2	n	n
COc1cc2ccccc2cc1C(=O)N/N=C/c1ccc2c(c1)OCO2	n	n	n	n	x	n
c1ccc(CSc2ncnc3c2cnn3-c2ccccc2)cc1	n	-59	n	n	n	n
Cc1ccc(S(=O)(=O)N2CCCN(C(=O)CNC(=O)c3cccc(C)c3)CC2)cc1	x	x	n	x	n	n
ClCc1cc2ccccc2nc1Cl	n	n	n	n	n	n
O=C1CCC(c2ccccc2)N1c1ccccc1 (stereo unspecified)	x	x	n	x	x	n
COCCCN(CC(=O)Nc1ccc(N2CCOCC2)cc1)S(=O)(=O)c1ccc(Cl)cc1	n	n	n	n	n	n
CN1C(=O)S/C(=C/c2cccnc2)C1=O	n	n	n	n	n	n
CCOCCCNc1ncnc2c1[nH]c1ccccc12	n	n	n	n	50	n
Cn1c(CNC(=O)c2ccc(F)cc2)nc2ccccc21	n	n	n	n	n	n
CCOc1ccccc1CN1CCNC(=O)C1CC(=O)NCc1nccn1CC (stereo unspecified)	n	n	n	66.9	n	n
CCCN(CC(=O)Nc1ccc(Cl)cc1Cl)C(=O)/C=C/c1ccco1	n	n	n	63.8	n	n
CCn1nc(C)c(CNC(=O)Nc2ccc3c(c2)OCO3)c1C	n	n	n	n	68.0	n
C/C(=N\NC(=O)c1cccc(N/N=C(\C)c2ccco2)c1)c1ccco1	n	n	n	n	x	n
Nc1nc2ccccc2n1C(=O)CCc1ccccc1	n	n	5.0	n	n	n
COc1ccc(CN2CCN(CCSc3ccc(C)cc3)CC2)c(OC)c1OC	n	n	n	n	n	n
CS(=O)(=O)N(CC(=O)N1CCCCC1)Cc1ccccc1	n	n	5.0	n	n	n
SMILES	HSP90 refold inh	HSF1 inhib	DAX1 inh	HSF-1 act	AHR activator	FXN GAA850 act
CCOc1ccc(CNc2nc3ccccc3n2C)cc1	n	n	n	n	n	n
COC(=O)c1ccc(C(=O)OC)c(NC(=O)C2CCCO2)c1 (stereo unspecified)	n	n	n	n	n	n
COc1ccc(OC)c(NC(=O)c2ccccc2NC(=O)c2ccco2)c1	n	n	n	n	n	n
O=C(Nc1ccncc1)c1cc(C2CCCCN2C(=O)CCCc2ccccc2)on1 (stereo unspecified)	x	x	x	x	x	n
COc1cc(/C=N/NC(=O)c2cc(-c3ccc4c(c3)OCO4)n[nH]2)ccc1O	n	n	n	n	128.2	n
Cc1cc(C)cc(NC(=O)Cn2c(SCc3cc(C)ccc3C)nc3ccncc32)c1	16	x	x	x	x	x
CCn1c(N)c(C(=O)Nc2ccccc2C(=O)OC)sc1=S	n	n	n	n	n	n
Cc1c(/C(O)=C2/C(=O)C(=O)N(CCN(C)C)C2c2ccc(C(C)C)cc2)cnn1-c1ccccc1 (stereo unspecified)	n	n	n	n	n	n
CCCC1C2C(=O)N(c3cccc(C)c3)C(=O)C2ON1c1ccccc1 (stereo unspecified)	n	n	n	n	n	n
CCCNC(=O)C1(C)CCN1C(=O)C/C=C/c1ccccc1 (stereo unspecified)	x	x	x	x	x	n
Cc1cccc(Nc2nc(-c3ccncc3)cs2)c1	n	n	n	n	54	n
CC1CCN(C(=O)COC(=O)c2ccc(N3CCCC3=O)cc2)CC1	x	x	n	x	n	n
CSc1nc2ccc(NS(=O)(=O)c3ccc([N+](=O)[O-])cc3)cc2s1	n	-89.0	x	n	n	n
COc1ccc(OC)c(/C=N/NC(=O)c2cc3c(OC)c(OC)ccc3[nH]2)c1	n	n	n	n	79	n
O=C(CCC1CCCN(C(=O)c2ccncc2)C1)NCc1ccc(F)c(F)c1 (stereo unspecified)	n	n	n	n	n	n
COc1ccc(NC(=O)N(C)C[C@H]2OCc3cnnn3CCCC(=O)N([C@@H](C)CO)C[C@H]2C)c(OC)c1	x	x	n	x	x	n
CSc1ccc(/C=C/c2cc(=O)c3ccccc3[nH]2)cc1	n	n	n	n	56	n
Fc1ccc(Br)cc1C1C=C(c2cccnc2)Nc2ncnn21 (stereo unspecified)	n	n	n	n	59	n
Cc1cccc2cc3c(NC(=O)CC(C)C)nn(C)c3nc12	n	n	n	n	n	n
N=C1/C(=C\c2ccc(-c3cccc(Cl)c3)o2)C(=O)N=C2SC=C(c3ccccc3)N12	n	n	n	n	49	n
CN(C)CC(O)COC(c1ccc(Cl)cc1)c1ccc(Cl)cc1 (stereo unspecified)	n	n	4.3	n	n	n
COc1ccc(C(C)=O)cc1COC(=O)CCNS(=O)(=O)c1ccc(C)c(C)c1	x	n	n	n	n	n
CC(=O)c1cnn(-c2c(Cl)cc(Cl)cc2Cl)c1C	n	-58.6	n	n	n	n
O=C(COC(=O)CCc1ccccc1)Nc1ccc(F)cc1Cl	n	n	n	n	n	n
Cc1nn(C)c(C)c1S(=O)(=O)N(CC(=O)Nc1ccc2c(c1)OCO2)c1ccc(C(C)C)cc1	n	x	n	x	56	n
CCc1nc2ccccc2c(C(=O)OCC(=O)N(CCOC)c2c(N)n(Cc3ccccc3)c(=O)[nH]c2=O)c1C	x	x	n	x	x	n
